Results: PubChem BioAssay AID1159580 (chemical genetic matrix, 2015)
Out of some 5,500 compounds screened, about 2,000 (36%) were called active. About 18% were inconclusive and are not listed. This is one part of the list. Values without a mark were called inactive. Cut-off read from the data, not from the text of the source: active = normalized growth mostly below about 0.91 (no sharp cut-off); inconclusive = no clear call, values can overlap the other calls; inactive = mostly above about 0.92.

Assay: chemical genetic growth profiling, strain panel (AID 1159580);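 note: tested at 20 µM; growth read once vehicle control cultures reached saturation at 30 °C; 1 = growth at the plate median or of vehicle wells; lower values mean less growth of the strain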
Details: S. cerevisiae deletion strains, growth OD

CN(CCC(N)CC(=O)N[C@H]1C=CC(n2ccc(N)nc2=O)O[C@@H]1C(=O)O)C(=N)N (stereo not given in full)
normalized growth (locus YAL021C, strain ccr4, hits give low values): 0.406 (active)
normalized growth (locus YAL026C, strain drs2, hits give low values): 0.953
normalized growth (locus YAL030W, strain snc1, hits give low values): 0.93
normalized growth (locus YBL061C, strain skt5, hits give low values): 0.938
normalized growth (locus YBR009C, strain hhf1, hits give low values): 0.895 (active)
normalized growth (locus YBR023C, strain chs3, hits give low values): 0.944
normalized growth (locus YBR171W, strain sec66, hits give low values): 0.963
normalized growth (locus YBR231C, strain swc5, hits give low values): 0.976
normalized growth (locus YBR279W, strain paf1, hits give low values): 0.916 (active)
normalized growth (locus YCL011C, strain gbp2, hits give low values): 0.935
normalized growth (locus YCL016C, strain dcc1, hits give low values): 0.947
normalized growth (locus YCL061C, strain MRC1, hits give low values): 0.899 (active)
normalized growth (locus YCL069W, strain vba3, hits give low values): 0.942
normalized growth (locus YCR088W, strain abp1, hits give low values): 0.962
normalized growth (locus YDL005C, strain med2, hits give low values): 0.111 (active)
normalized growth (locus YDL040C, strain nat1, hits give low values): 0.983
normalized growth (locus YDR001C, strain nth1, hits give low values): 0.965
normalized growth (locus YDR069C, strain doa4, hits give low values): 0.494 (active)
normalized growth (locus YDR137W, strain rgp1, hits give low values): 0.852
normalized growth (locus YDR159W, strain sac3, hits give low values): 0.659 (active)
normalized growth (locus YDR195W, strain ref2): 0.603 (active)
normalized growth (locus YDR297W, strain sur2, hits give low values): 0.941
normalized growth (locus YDR334W, strain swr1, hits give low values): 0.917
normalized growth (locus YDR335W, strain msn5, hits give low values): 0.626 (active)
normalized growth (locus YDR392W, strain spt3, hits give low values): 0.262 (active)
normalized growth (locus YEL003W, strain gim4, hits give low values): 0.919
normalized growth (locus YEL037C, strain rad23, hits give low values): 0.963
normalized growth (locus YEL061C, strain CIN8 (second series), hits give low values): 0.952
normalized growth (locus YER015W, strain faa2, hits give low values): 0.917 (active)
normalized growth (locus YER016W, strain bim1, hits give low values): 0.976
normalized growth (locus YER111C, strain swi4, hits give low values): 0.793 (active)
normalized growth (locus YER155C, strain BEM2 (second series), hits give low values): 0.826 (active)
normalized growth (locus YFR010W, strain ubp6, hits give low values): 0.725 (active)
normalized growth (locus YGL167C, strain pmr1, hits give low values): 0.998
normalized growth (locus YGL173C, strain kem1, hits give low values): 0.124 (active)
normalized growth (locus YGL227W, strain vid30, hits give low values): 0.98
normalized growth (locus YGL240W, strain doc1, hits give low values): 0.31 (active)
normalized growth (locus YGL253W, strain hxk2, hits give low values): 0.942
normalized growth (locus YHR013C, strain ard1, hits give low values): 0.929
normalized growth (locus YHR027C, strain rpn1, hits give low values): 0.814 (active)
normalized growth (locus YHR030C, strain SLT2, hits give low values): 0.9
normalized growth (locus YHR079C, strain IRE1, hits give low values): 0.924
normalized growth (locus YHR142W, strain chs7, hits give low values): 0.846 (active)
normalized growth (locus YJL092W, strain hpr5, hits give low values): 0.913 (active)
normalized growth (locus YJL095W, strain BCK1 (second series), hits give low values): 0.891 (active)
normalized growth (locus YJL095W, strain BCK1, hits give low values): 0.934
normalized growth (locus YJL115W, strain asf1, hits give low values): 0.725 (active)
normalized growth (locus YJL129C, strain trk1, hits give low values): 0.637 (active)
normalized growth (locus YJL154C, strain vps35, hits give low values): 0.898 (active)
normalized growth (locus YJL164C, strain tpk1, hits give low values): 0.888 (active)
normalized growth (locus YJL166W, strain qcr8, hits give low values): 0.891 (active)
normalized growth (locus YJL187C, strain SWE1, hits give low values): 0.872 (active)
normalized growth (locus YJR066W, strain TOR1, hits give low values): 0.814 (active)
normalized growth (locus YKL160W, strain elf1, hits give low values): 0.887 (active)
normalized growth (locus YKR026C, strain gcn3, hits give low values): 0.965
normalized growth (locus YKR091W, strain srl3, hits give low values): 0.986
normalized growth (locus YLL001W, strain dnm1, hits give low values): 0.923
normalized growth (locus YLL026W, hits give low values): 0.934
normalized growth (locus YLL041C, strain sdh2, hits give low values): 0.946
normalized growth (locus YLR027C, strain aat2, hits give low values): 0.872 (active)
normalized growth (locus YLR113W, strain HOG1, hits give low values): 0.958
normalized growth (locus YLR221C, strain rsa3, hits give low values): 0.871 (active)
normalized growth (locus YLR258W, strain gsy2, hits give low values): 0.922
normalized growth (locus YLR262C, strain YPT6 (second series), hits give low values): 0.904
normalized growth (locus YLR320W, strain mms22, hits give low values): 0.957
normalized growth (locus YLR342W, strain FKS1, hits give low values): 0.943
normalized growth (locus YLR357W, strain rsc2, hits give low values): 0.31 (active)
normalized growth (locus YLR370C, strain arc18, hits give low values): 0.478 (active)
normalized growth (locus YLR384C, strain iki3, hits give low values): 0.692 (active)
normalized growth (locus YML120C, strain ndi1, hits give low values): 0.888 (active)
normalized growth (locus YMR058W, strain fet3, hits give low values): 0.885 (active)
normalized growth (locus YMR125W, strain sto1, hits give low values): 0.686 (active)
normalized growth (locus YMR129W, hits give low values): 0.949
normalized growth (locus YMR205C, strain PFK2, hits give low values): 1
normalized growth (locus YMR231W, strain pep5, hits give low values): 0.734 (active)
normalized growth (locus YNL071W, strain lat1, hits give low values): 0.89 (active)
normalized growth (locus YNL183C, strain NPR1, hits give low values): 0.881
normalized growth (locus YNL209W, strain ssb2, hits give low values): 0.796 (active)
normalized growth (locus YNL248C, strain rpa49, hits give low values): 0.73 (active)
normalized growth (locus YNL322C, strain KRE1 (second series), hits give low values): 0.942
normalized growth (locus YNR049C, strain mso1, hits give low values): 0.94
normalized growth (locus YOR001W, strain rrp6, hits give low values): 0.793 (active)
normalized growth (locus YOR070C, strain gyp1, hits give low values): 0.962
normalized growth (locus YOR080W, strain dia2, hits give low values): 0.776 (active)
normalized growth (locus YOR083W, strain WHI5, hits give low values): 0.923
normalized growth (locus YOR106W, strain vam3, hits give low values): 0.699 (active)
normalized growth (locus YOR231W, strain MKK1, hits give low values): 0.87
normalized growth (locus YOR265W, strain rbl2, hits give low values): 0.966
normalized growth (locus YOR270C, strain vph1, hits give low values): 0.781
normalized growth (locus YOR290C, strain snf2, hits give low values): 0.875
normalized growth (locus YPL051W, strain arl3, hits give low values): 0.869 (active)
normalized growth (locus YPL078C, strain atp4, hits give low values): 0.826 (active)
normalized growth (locus YPL106C, strain sse1, hits give low values): 0.356 (active)
normalized growth (locus YPL240C, strain hsp82, hits give low values): 0.924 (active)
normalized growth (locus YPL256C, strain CLN2, hits give low values): 0.901
